In PubChem BioAssay one finds composite z-score and z-score data, which are given here for 15 molecules.

Calls of active or inactive are those of the source.

In test [1] the test system is PRMT1 (protein arginine N-methyltransferase 1). Kind of test: PRMT1 binders on small-molecule microarrays, primary screen, biochemical, small-molecule microarray, 635 nm fluorescence (AID 1088).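 Further: binding of Prmt1 protein to compounds spotted on small-molecule microarray slides.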 The settings on record: small-molecule microarray binding, higher = more signal.
Test [2] can be described thus: yeast growth modulation, basal conditions, primary screen, YJM789 clinical isolate, OD600, 24 h (AID 1089).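 Further: growth of clinical yeast isolate S. cerevisiae YJM 789 seeded 1000 cells per well; test concentration not given here.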 The settings on record: S. cerevisiae YJM789 growth, higher = more signal, called active from +8 up or from −8 down.
Test [3] is described as follows: fission yeast growth modulation, primary screen, strain 972, OD600, 24 h, no modulator (AID 1090).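 Further: basal condition with compound alone and no growth modifier present; test concentration not given here.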 The settings on record: S. pombe 972 growth, higher = more signal, called active from +8 up or from −8 down.
Test [4] in a line: S. cerevisiae growth modulation with rapamycin, primary screen, strain BY4716, OD600, 96 h (AID 1091). Further: test concentration not given here. As to conditions: higher = more signal, called active from +8 up or from −8 down.
Test [5] concerns the target Torsin-1A-interacting protein 2 (Homo sapiens) (UniProt Q8NFQ8). The test can be described thus: LULL1 binders on small-molecule microarray, primary screen, cell lysate, human LULL1 lysate, 635/667 nm fluorescence (AID 1092).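 Further: probe is lysate of COS7 cells overexpressing human LULL1; score merges per-feature 667 nm fluorescence with signal-to-noise.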 As to conditions: hLULL1 lysate binding, 635 nm fluorescence, higher = more signal.
A short description of test [6]: E. coli growth modulation, two-sided OD650, primary screen, E. coli filamentation project, strain DRC41, 24 h (AID 1093).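 Further: MC1000 strain lacking acrAB efflux and sulA so SOS filamentation is blocked; test concentration not given here.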 As to conditions: OD650, 24 h, higher = more signal, called active from +8 up or from −8 down.
Test [7] can be described thus: small-molecule microarray binders of probe aLefty2, primary screen, biochemical, biotinylated probe, 635/667 nm fluorescence (AID 1094).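 Further: score merges spot fluorescence near 667 nm with spot signal-to-noise ratio.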 The settings on record: higher = more signal.
In test [8] the test system is Noggin (protein binding on small-molecule microarray). Kind of test: Noggin binders on small-molecule microarray, primary screen, biochemical, 635/667 nm fluorescence (AID 1095).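 Further: score merges 667 nm feature fluorescence with signal to noise over triplicate slides.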 As to conditions: 635 nm fluorescence, higher = more signal.
In test [9] the target is Neurogenic locus notch homolog protein 3 (Homo sapiens) (UniProt Q9UM47). Kind of test: NOTCH3 binders on small-molecule microarray, primary screen, biochemical, 635/667 nm fluorescence (AID 1096). As to conditions: NOTCH3 binding, 635 nm fluorescence, higher = more signal.
Sequence of Neurogenic locus notch homolog protein 3 (Homo sapiens) (Q9UM47 whole entry, looked up): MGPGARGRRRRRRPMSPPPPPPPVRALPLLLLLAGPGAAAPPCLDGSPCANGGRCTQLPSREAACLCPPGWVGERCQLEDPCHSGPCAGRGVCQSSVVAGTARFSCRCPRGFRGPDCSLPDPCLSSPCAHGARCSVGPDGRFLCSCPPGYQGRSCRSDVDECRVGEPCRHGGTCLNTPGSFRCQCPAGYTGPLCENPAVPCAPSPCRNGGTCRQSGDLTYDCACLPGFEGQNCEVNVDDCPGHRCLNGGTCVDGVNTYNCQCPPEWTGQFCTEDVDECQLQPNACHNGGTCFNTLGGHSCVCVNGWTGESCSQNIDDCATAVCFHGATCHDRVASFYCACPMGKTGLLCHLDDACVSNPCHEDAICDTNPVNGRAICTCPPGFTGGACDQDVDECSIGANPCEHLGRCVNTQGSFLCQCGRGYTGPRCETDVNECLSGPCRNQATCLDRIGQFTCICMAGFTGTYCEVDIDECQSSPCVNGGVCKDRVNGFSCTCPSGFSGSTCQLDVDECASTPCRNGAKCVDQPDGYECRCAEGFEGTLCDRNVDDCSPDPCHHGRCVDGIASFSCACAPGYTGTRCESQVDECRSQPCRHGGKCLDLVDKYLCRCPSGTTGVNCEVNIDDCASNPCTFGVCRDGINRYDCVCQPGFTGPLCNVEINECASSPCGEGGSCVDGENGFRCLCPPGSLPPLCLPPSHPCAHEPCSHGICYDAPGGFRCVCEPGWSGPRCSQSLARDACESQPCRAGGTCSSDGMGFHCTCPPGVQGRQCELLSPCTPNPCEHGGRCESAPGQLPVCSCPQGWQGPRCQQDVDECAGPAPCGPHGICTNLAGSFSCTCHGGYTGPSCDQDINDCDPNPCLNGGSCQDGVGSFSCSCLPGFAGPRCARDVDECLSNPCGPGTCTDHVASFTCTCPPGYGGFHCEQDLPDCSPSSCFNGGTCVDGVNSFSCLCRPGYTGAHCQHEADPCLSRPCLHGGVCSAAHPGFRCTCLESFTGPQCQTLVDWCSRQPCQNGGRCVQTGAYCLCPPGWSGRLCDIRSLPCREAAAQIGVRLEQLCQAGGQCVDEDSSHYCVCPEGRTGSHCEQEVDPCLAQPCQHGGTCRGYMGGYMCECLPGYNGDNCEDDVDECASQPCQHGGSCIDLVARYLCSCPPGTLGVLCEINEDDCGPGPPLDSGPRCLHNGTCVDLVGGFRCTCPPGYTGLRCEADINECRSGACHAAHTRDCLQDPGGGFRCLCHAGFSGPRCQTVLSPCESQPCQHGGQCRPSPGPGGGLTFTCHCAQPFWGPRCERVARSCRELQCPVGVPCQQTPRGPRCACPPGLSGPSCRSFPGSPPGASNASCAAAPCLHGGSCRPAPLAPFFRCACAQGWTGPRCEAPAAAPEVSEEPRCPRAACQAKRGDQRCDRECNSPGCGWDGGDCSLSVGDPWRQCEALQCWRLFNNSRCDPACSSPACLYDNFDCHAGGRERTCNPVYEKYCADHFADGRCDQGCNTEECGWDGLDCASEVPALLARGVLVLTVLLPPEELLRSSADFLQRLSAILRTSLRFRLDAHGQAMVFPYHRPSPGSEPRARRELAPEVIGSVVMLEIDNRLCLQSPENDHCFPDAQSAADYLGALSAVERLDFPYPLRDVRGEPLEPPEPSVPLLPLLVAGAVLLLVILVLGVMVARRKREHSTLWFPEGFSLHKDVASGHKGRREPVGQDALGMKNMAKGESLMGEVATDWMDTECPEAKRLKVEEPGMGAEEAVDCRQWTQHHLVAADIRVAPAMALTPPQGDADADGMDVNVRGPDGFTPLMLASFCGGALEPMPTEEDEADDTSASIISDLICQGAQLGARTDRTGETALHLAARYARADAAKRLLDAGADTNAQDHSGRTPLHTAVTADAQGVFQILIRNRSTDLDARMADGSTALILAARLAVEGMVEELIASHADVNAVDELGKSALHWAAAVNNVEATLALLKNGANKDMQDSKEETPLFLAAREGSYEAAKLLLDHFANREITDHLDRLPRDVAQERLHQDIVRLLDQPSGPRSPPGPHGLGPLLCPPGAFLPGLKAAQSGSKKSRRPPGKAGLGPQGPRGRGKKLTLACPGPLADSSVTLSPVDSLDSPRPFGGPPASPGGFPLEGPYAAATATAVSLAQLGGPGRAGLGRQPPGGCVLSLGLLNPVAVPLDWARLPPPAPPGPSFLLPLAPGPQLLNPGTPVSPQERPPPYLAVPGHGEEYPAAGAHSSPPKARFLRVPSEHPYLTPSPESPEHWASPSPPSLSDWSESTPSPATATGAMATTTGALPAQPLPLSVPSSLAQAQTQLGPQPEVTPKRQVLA
Test [10] is described as follows: small-molecule microarray binders of probe aEGFR, primary screen, biochemical, biotinylated probe, 635/667 nm fluorescence (AID 1097).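 Further: probe is a biotinylated anti-EGFR antibody binding compounds printed on slides; score combines fluorescence near 667 nm and signal to noise of each spot.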 As to conditions: higher = more signal.

Sequence of Torsin-1A-interacting protein 2 (Homo sapiens) (Q8NFQ8 whole entry, looked up): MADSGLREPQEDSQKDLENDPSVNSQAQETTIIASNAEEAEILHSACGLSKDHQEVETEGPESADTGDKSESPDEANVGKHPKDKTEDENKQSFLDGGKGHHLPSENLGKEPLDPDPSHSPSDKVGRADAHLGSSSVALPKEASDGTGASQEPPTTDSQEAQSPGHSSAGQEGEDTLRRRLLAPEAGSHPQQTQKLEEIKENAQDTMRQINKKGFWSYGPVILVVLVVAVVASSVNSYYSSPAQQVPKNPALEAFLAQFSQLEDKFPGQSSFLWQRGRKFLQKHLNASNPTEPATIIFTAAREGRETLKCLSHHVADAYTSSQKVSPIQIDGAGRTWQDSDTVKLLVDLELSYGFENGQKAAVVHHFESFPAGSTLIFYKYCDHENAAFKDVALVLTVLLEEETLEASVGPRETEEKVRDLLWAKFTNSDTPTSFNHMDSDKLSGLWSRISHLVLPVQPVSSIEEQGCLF

As for `C=C1C(=O)C=C2CN(C(=O)c3ccccc3)[C@@](Cc3ccc(OC)cc3)(C(=O)OC)[C@@H]12`, the composite z-score was 1.54 in test [1]; 3.85 in [5]; 0.68 in test [7]; 0.232 in test [8]; 1.01 in test [9]; 0.146 in [10]. In addition, the z-score is 0.573 (inactive) in test [2], 1.85 (inactive) in test [3], 10.3 (active) in [4] and -0.656 (inactive) in test [6].
As for `CC(=O)c1ccc(C(O)C2C=CC3C(=O)N(c4ccccc4)C(=O)C3N2Nc2ccc(C(C)C)cc2)cc1` (stereo not given), the composite z-score in test [1] is 1.08; in test [5] it was 2.24; in test [7], 0.136; in [8] it was 0.101; in [9], 1.07; in test [10], 0.187. The z-score in [2] was 1.24 (inactive); in [3], 1.55 (inactive); in test [4], -0.0304 (inactive); in [6], -0.541 (inactive).
As to `O=C1NC(=O)C2C1C=CC(C(O)c1ccc(B(O)O)cc1)N2Nc1ccc(Cl)cc1Cl` (stereo not given), the composite z-score is -0.201 in test [1]; 1.71 in test [5]; 0.126 in test [7]; -0.255 in test [8]; 0.287 in test [9]; -0.0238 in test [10]. Further, the z-score in [2] is 1.33 (inactive); in test [3] it was -0.229 (inactive); in test [4], 0.715 (inactive); in test [6], -0.758 (inactive).
On to `O=C1C2C=CC(C(O)c3ccc([N+](=O)[O-])cc3)N(Nc3ccccc3F)C2C(=O)N1c1ccccc1` (stereo not given), for which the composite z-score was 0.67 in test [1]; 1.87 in test [5]; 0.296 in test [7]; -0.316 in test [8]; 0.98 in [9]; -0.0278 in [10]. Further, the z-score in test [2] was 0.213 (inactive); in test [3] it was 0.619 (inactive); in test [4], 1.05 (inactive); in test [6] it was -0.774 (inactive).
As for `NC(=O)NCC#Cc1ccc2c(c1)[C@]1(C(=O)N2)[C@H](c2ccc(OCCO)cc2)N2[C@H](c3ccccc3)[C@H](c3ccccc3)OC(=O)[C@H]2[C@@H]1C(=O)NC[C@H](O)c1ccccc1`, the composite z-score in test [1] was 0.26; in test [5] it was 0.741; in [7] it was 0.0041; in [8] it was 0.565; in test [9] it was -0.311; in test [10], -0.141. In addition, the z-score in [2] was 2.87 (inactive); in test [3], 1.98 (inactive); in [4], 3.9 (inactive); in [6], 2.55 (inactive).
In the case of `N#Cc1ccc(NN2C(C(O)C3CC=CCC3)C=CC3C(=O)N(c4ccccc4)C(=O)C32)cc1` (stereo not given), the composite z-score is 0.995 in test [1]; 3.5 in test [5]; -0.0873 in test [7]; 0.179 in test [8]; 1.1 in test [9]; 0.0149 in test [10]. Besides, the z-score is 0.609 (inactive) in [2], 0.773 (inactive) in [3], 1.99 (inactive) in test [4] and -0.645 (inactive) in test [6].
With `CCOc1cc(C(O)C2C=CC3C(=O)N(c4ccccc4)C(=O)C3N2Nc2ccccc2F)ccc1O` (stereo not given), the composite z-score was 0.196 in test [1]; 3.01 in test [5]; 0.615 in test [7]; -0.596 in test [8]; 0.0983 in test [9]; 0.561 in test [10]. Further, the z-score in [2] is 1.54 (inactive); in [3], -0.428 (inactive); in [4], 1.81 (inactive); in test [6], -0.199 (inactive).
Consider `C=C(CCCC)/C(=C/C[C@H](OC(=O)c1ccncc1)c1ccc(OCCO)cc1)c1cnc2ccccc2c1`, for which the composite z-score in [1] was 1.51; in test [5], 1.26; in test [7] it was -0.0306; in test [8], 1.17; in test [9], 1.09; in test [10], 0.0129. The z-score in test [2] was 0.144 (inactive); in test [3] it was -2.06 (inactive); in [4], 0.199 (inactive); in [6], 0.7 (inactive).
Turning to `CO[C@H]1O[C@H](CO)[C@@H](OC(=O)Nc2ccccc2-c2ccccc2)[C@H](OC(=O)Nc2ccccc2)[C@H]1OC(=O)Nc1ccccc1`, the composite z-score in test [1] amounted to 1.54; in test [5], 3.12; in [7], 0.208; in test [8], 1.2; in [9], 1.1; in test [10] it was 0.0903. In addition, the z-score is 1.81 (inactive) in test [2], 1.21 (inactive) in test [3], 5.33 (inactive) in [4] and 0.517 (inactive) in [6].
For the molecule `C=CCC(OC(C)=O)[C@@H]1[C@@H](N(Cc2cccc3ccccc23)C(=O)Cc2ccc(OC)cc2)c2cc(OCCCO)ccc2N1C(=O)Cc1ccc2ccccc2c1` (stereo not given in full), the composite z-score in [1] is 0.402; in test [5], 0.574; in test [7], -0.0911; in test [8] it was 0.656; in test [9] it was -0.87; in test [10], -0.0828. In addition, the z-score in [2] was -0.0978 (inactive); in test [3], 0.374 (inactive); in test [4], -1.51 (inactive); in test [6] it was -0.079 (inactive).
For the molecule `COc1ccc(C(=O)Nc2ccc(CN3C(=O)[C@@]4(O[C@@H](CCn5cc(CCO)nn5)[C@H]([Si](C)(C)c5ccc(OC)cc5)[C@H]4C)c4ccccc43)cc2)cc1`, the composite z-score is 1.34 in [1]; 1.26 in test [5]; 0.0868 in [7]; 0.926 in test [8]; 1.11 in test [9]; -0.0271 in test [10]. Further, the z-score is 0.704 (inactive) in test [2], -6.58 (inactive) in [3], 0.377 (inactive) in [4] and -0.583 (inactive) in test [6].
In the case of `C=C(C)[C@@H]1CC=C(C(O)C2C=CC3C(=O)N(C)C(=O)C3N2Nc2ccc([N+](=O)[O-])cc2[N+](=O)[O-])CC1` (stereo not given in full), the composite z-score in test [1] worked out at 1.32; in test [5], 3.52; in test [7], 0.519; in test [8], 0.263; in test [9] it was 1.07; in [10], 0.358. Moreover, the z-score in [2] was 0.513 (inactive); in test [3] it was 1.79 (inactive); in test [4] it was 0.966 (inactive); in test [6] it was -0.476 (inactive).
For `CN1C(=O)C2C(C3CC3)C=C3CN(Cc4cccc(Cl)c4)[C@@H]([C@@H](O)Cc4ccccc4)C3C2C1=O` (stereo not given in full), the composite z-score in test [1] is 1.57; in test [5], 2.94; in [7], -0.126; in test [8], 1.23; in [9], 1.15; in test [10], -0.0679. Also, the z-score in test [2] is 0.347 (inactive); in test [3], -1.87 (inactive); in [4] it was -0.539 (inactive); in [6], 1.71 (inactive).
`O=C1O[C@@H](c2ccccc2)[C@@H](c2ccccc2)N2[C@@H](c3ccc(OCCO)cc3)[C@]3(C(=O)Nc4ccc(C#CCCO)cc43)[C@@H](C(=O)O)[C@H]12`: the composite z-score in [1] came out at 1.53; in [5] it was 2.68; in test [7], 1.03; in test [8] it was 1.31; in test [9] it was 1.04; in test [10], 0.853. Besides, the z-score in test [2] was 0.659 (inactive); in test [3], 0.799 (inactive); in test [4], -0.261 (inactive); in test [6], 0.543 (inactive).
Regarding `COc1cc(CO)cc(I)c1O[C@H]1C=C(C(=O)NCCO)C[C@@H]2O[C@H]12`, the composite z-score in test [1] was found to be 1.56; in test [5] it was 2.63; in test [7], 0.17; in [8], 2.32; in test [9], 1.07; in test [10], 0.0018. Besides, the z-score was 0.111 (inactive) in test [2], -6.47 (inactive) in test [3], -1.42 (inactive) in [4] and -0.0097 (inactive) in test [6].
